In the library only some 2.8% were active in any assay of this set; here they are far more common.
Pol iota inh: blocks human DNA polymerase iota activity; Pol iota fluorescent replication assay, 10 min; 390,000 compounds, 1% hits; Potency, µM (series often up to 115 µM), actives largely listed as inhibitors; Q9UNA4; AID 588590
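Fluorescent replication assay read twice, at 0 min and 10 min after adding 50 nM (final) substrate. Enzyme (10 nM) and compounds were first incubated 15 min at room temperature; enzyme-free buffer wells were negative controls.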
POLK inh: inhibitors of human DNA polymerase kappa | Q9UBT6 | purified Pol kappa, fluorescent DNA synthesis assay, 10 min | Potency, µM (highest dose often 107 µM), most hits filed as inhibitors | 400,000 compounds, 0.53% hits
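50 nM final substrate added after 15 min RT preincubation of 10 nM Pol kappa with compound; fluorescence read at 0 and 10 min.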
WRN inhibitor: inhibitors of human WRN helicase; Q14191; WRN helicase unwinding, fluorescent forked duplex, kinetic; Potency, µM (series often up to 114 µM), hits mostly inhibitors; 360,000 compounds, 0.46% hits; further: nearly all actives have a fitted effect of over 55% in size
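Kinetic red-fluorescence monitoring (525/598 nm) tracks WRN helicase activity after 100 nM fluorophore-quencher forked duplex and 2 mM ATP are added to 20 nM enzyme pretreated 15 min at room temperature with compound.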
Pol beta inh-1: DNA polymerase beta (human) inhibition; AID 485314; Pol beta primer extension/strand displacement, fluorescence kinetic; Potency, µM (doses to about 114 µM), most hits filed as inhibitors; P06746; 340,000 compounds, 1.3% hits
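10 nM enzyme + cpd, 15 min RT; start with substrate 50 nM final; read 0 min and after 10 min RT. Corrected, normalized data; 4-parameter Hill curve fit.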
PI5P4Ka inh: blocks human PI5P4K alpha kinase activity; P48426; PI5P4Kalpha enzyme, ADP-Glo luminescence, 60 min; stronger effect = lower value; max response, %; 330,000 compounds, 1.2% hits; active means max response of -50% or lower; inconclusive means between -30% and -50%; inactive means -30% or higher; further: value at the top dose of about 77 µM
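Quantitative HTS of the MLSMR library against PI5P4Kalpha with substrate. ATP added last at 5 microM final; room temperature, 60 minutes. Remaining ATP depleted, ADP converted and read as luminescence.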
Pol eta inh-1: DNA polymerase eta (human) inhibition; Potency, µM (series often up to 114 µM), usual class: inhibitors; 390,000 compounds, 1.2% hits; Q9Y253; recombinant Pol eta, fluorescent DNA replication assay
Target sequence (Q9Y253 whole entry, looked up): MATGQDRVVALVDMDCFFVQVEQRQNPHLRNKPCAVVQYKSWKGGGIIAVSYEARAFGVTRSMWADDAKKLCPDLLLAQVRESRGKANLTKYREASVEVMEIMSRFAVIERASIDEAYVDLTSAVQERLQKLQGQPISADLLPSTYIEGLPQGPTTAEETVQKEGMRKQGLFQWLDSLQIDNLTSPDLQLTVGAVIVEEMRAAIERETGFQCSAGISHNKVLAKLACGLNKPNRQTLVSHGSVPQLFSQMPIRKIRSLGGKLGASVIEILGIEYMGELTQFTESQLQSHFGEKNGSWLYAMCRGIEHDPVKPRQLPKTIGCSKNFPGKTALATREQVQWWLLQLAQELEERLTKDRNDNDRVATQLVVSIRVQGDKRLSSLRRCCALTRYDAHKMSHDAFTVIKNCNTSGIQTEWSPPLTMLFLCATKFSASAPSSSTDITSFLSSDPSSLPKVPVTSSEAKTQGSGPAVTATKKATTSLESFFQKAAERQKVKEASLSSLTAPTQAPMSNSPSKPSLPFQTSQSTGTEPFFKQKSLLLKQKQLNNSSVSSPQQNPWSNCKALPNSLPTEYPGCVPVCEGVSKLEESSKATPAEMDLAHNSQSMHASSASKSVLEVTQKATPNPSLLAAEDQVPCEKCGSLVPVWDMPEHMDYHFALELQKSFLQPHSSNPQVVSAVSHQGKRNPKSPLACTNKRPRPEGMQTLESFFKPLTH
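Pol eta at 10 nM preincubated with compounds 15 min at room temperature; reaction started with fluorescent substrate (50 nM final) and read kinetically at 0 and 10 min.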
Pol beta inh-2: Human Pol beta inhibitor hit validation; shares compounds with Pol beta inh-1; Pol beta primer extension/strand displacement, fluorescence kinetic; Potency, µM, usual class: inhibitors; 250 compounds, 87% hits; AID 540280; calls by dose curve
Klenow inh: inhibits Klenow fragment polymerase in counter-screen; shares compounds with Pol beta inh-1; AID 540300; 250 tested, under 10 active; activity change, negative = inhibition, % at 57.1 µM; Klenow exo- polymerase counter-screen, fluorescent DNA substrate
HIV RT counter: counter-screen for DNA polymerase beta inhibitors: HIV-1 RT inhibition; shares compounds with Pol beta inh-1; HIV-1 RT polymerase activity, counter-screen; activity % (negative = inhibition, positive = activation), % at 57.1 µM; 250 tested, under 10 active; AID 540301
POLB inh gel: DNA polymerase beta inhibition, radiolabeled validation. inhibition, % at 10 µM. shares compounds with Pol beta inh-1. 110 compounds, 91% hits. radiolabeled primer extension gel assay, phosphorimager;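 active means inhibition at 10 µM of 30% or more; inconclusive means no clear call, values can overlap the other calls; inactive means inhibition at 10 µM under 30%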
PGK validate: validation of Trypanosoma brucei phosphoglycerate kinase inhibitors. shares compounds with POLK inh. TbPGK coupled GAPDH assay, Kinase-Glo luminescence. 500 compounds, 79% hits. Potency, µM (highest dose often 57.5 µM), most hits filed as inhibitors; further: nearly all actives have a fitted effect of over 65% in size
POLI cherry-pick: Human Pol iota inhibitor confirmatory assay. shares compounds with POLK inh. Pol iota primer extension, TAMRA/BHQ fluorescence. Potency, µM, hits mostly inhibitors. 1,500 compounds, 77% hits. AID 720496
Pol eta inh-2: confirmation of human DNA polymerase eta inhibitors | shares compounds with Pol eta inh-1 | Pol eta primer extension, TAMRA/BHQ fluorescence, 10 min | Potency, µM, usual class: inhibitors | 2,600 compounds, 64% hits | AID 720502
A number is an active result; 0 = inactive; ? = inconclusive; - = no result shown; [ ] = another dose, or the depositor's remark. Unless noted, the call rests on the fitted dose curve; in most records, active means well fitted curve in the direction sought with a large enough effect; inconclusive means small, poorly fitted or top-dose-only effect, or another doubt; inactive means no such curve, though single readings can be large; an effect the other way counts as inactive or inconclusive.

SMILES	Pol iota inh	POLK inh	WRN inhibitor	Pol beta inh-1	PI5P4Ka inh	Pol eta inh-1	Pol beta inh-2	Klenow inh	HIV RT counter	others
CC(=O)c1cccc(NC(=O)c2cc3c(s2)-c2c(C)cccc2OC3)c1	0	0	-	0	-	0	-	-	-
CCOc1cc(/C=C\c2[nH]c(=O)[nH]c(=O)c2[N+](=O)[O-])ccc1OC(C)CC (stereo not drawn)	?	0	0	0	-	?	-	-	-
O=C(COC(=O)c1ccccc1Oc1ccccc1)NCc1ccco1	?	79.4µM	?	20µM	?	14.1µM	35.5	0	?
CSc1nc(N(C)CCO)c2sc3nc(-c4ccco4)c4c(c3c2n1)CCC4	1µM	?	22.4µM	7.08µM	-	8.91µM	?	0	0	PGK validate=0
Cc1ccc(S(=O)(=O)N2C[C@H]3[C@H]4C(=O)N(c5ccccc5)C(=O)[C@H]4C[C@H](OC(=O)NCc4ccccc4)[C@@]3(O)C2)cc1	-	-	0	-	0	0	-	-	-
CCOC(=O)Cc1csc(NC(=O)c2sc3nc4ccc(CC)cc4cc3c2N)n1	79.4µM	0	0	5.62µM	0	?	28.2	0	0	POLB inh gel=84.5
O=C(CSc1nc2c(cnn2-c2ccccc2)c(=O)[nH]1)c1ccc(Cl)cc1	?	0	0	5.01µM	-	?	7.08	0	0
COc1ccc2cc3c(N)nn(C(=O)c4ccc(Cl)c([N+](=O)[O-])c4)c3nc2c1	?	0	0	1.58µM	0	?	3.16	0	0
COc1ccc(CCNC(=O)c2nnn(CC(=O)Nc3ccc(C)cc3C)c2N)cc1OC	35.5µM	0	0	0.562µM	0	?	25.1	0	0	POLB inh gel=52.0;POLI cherry-pick=?
CN(CCC#N)C(=O)COC(=O)c1c2c(nc3ccccc13)/C(=C/c1ccco1)CC2	3.16µM	20µM	?	8.91µM	-67.9	6.31µM	22.4	0	0	POLI cherry-pick=29.9;Pol eta inh-2=53.6
CCN(CC)c1nn2c(=O)c(C(=O)NCc3ccccc3Br)cnc2s1	0	0	-	0	-	0	-	-	-
NS(=O)(=O)c1ccc(NC(=O)c2ccc(-c3ccccc3)cc2)cc1	?	?	0	14.1µM	0	?	15.8	0	0
CCCc1ccc(OCc2nc(-c3ccc(NC(=O)c4cccs4)cc3)no2)cc1	0	0	0	?	0	?	-	-	-
Cc1nc(CN(C)C(=O)CC2C(=O)NCCN2Cc2ccc(-c3ccccc3)cc2)cs1 (stereo not drawn)	0	0	0	0	0	0	-	-	-
Cc1sc2c(c1C)c(=O)n(-c1ccc(Cl)cc1)c(=O)n2Cc1c(F)cccc1Cl	0	0	-	0	-	0	-	-	-
CSc1nc(SCC(=O)O)c2sc3nc(-c4ccccc4)c4c(c3c2n1)CCC4	?	?	?	2.51µM	0	?	3.98	?	0	POLI cherry-pick=15;Pol eta inh-2=67.5
O=S(=O)(Nc1ccc(S(=O)(=O)Nc2nccs2)cc1)c1ccc(Br)cc1	0	0	0	0	0	0	-	-	-
O=C(O)c1ccc(NC(=O)C(c2ccccc2)c2ccccc2)cc1	0	0	0	0	0	0	-	-	-
Cc1ccc(OCC(=O)NCC2(N3CCN(C)CC3)CCCCC2)cc1C	0	0	-	0	-	0	-	-	-
O=C(O)/C=C/C(=O)Nc1cccc2cccnc12	0	0	0	0	0	0	-	-	-
CC(C)(C)OC(=O)CN1C(=O)NC(Cc2c[nH]c3ccccc23)C1=O (stereo not drawn)	0	0	0	?	0	0	-	-	-
CCn1c(=NC(=O)c2ccc(N3C(=O)CCC3=O)cc2)sc2c(OC)ccc(OC)c21	15.8µM	?	0	10µM	?	?	?	0	0	POLB inh gel=98.3
O=C1c2ccccc2-c2nnc(-c3ccc(F)cc3)cc21	?	0	0	0	0	0	-	-	-
CC1N(C)c2cc(NC(=O)c3ccco3)ccc2C1(C)C (stereo not drawn)	?	?	50.1µM	20µM	-	?	?	0	0
O=S(=O)(Nc1nccs1)c1ccc(Nc2nnc(-c3ccccc3)c3ccccc23)cc1	?	0	?	14.1µM	?	?	35.5	0	0
SMILES	Pol iota inh	POLK inh	WRN inhibitor	Pol beta inh-1	PI5P4Ka inh	Pol eta inh-1	Pol beta inh-2	Klenow inh	HIV RT counter	others
COC(=O)c1nnn(CC(=O)Nc2cc(F)ccc2F)c1C(=O)OC	0	0	-	0	-	0	-	-	-
N#C/C(=C\c1ccc(OCc2ccc(Br)cc2)cc1)C(=O)Nc1cccc(C(=O)O)c1	0	0	0[11.6 µM]	8.91µM	0	?	15.8	0	0	POLI cherry-pick=67
Cc1ccc2nc(/C(C#N)=C\c3ccc(Oc4ccc(C(F)(F)F)cc4[N+](=O)[O-])cc3)[nH]c2c1	0	0	56.2µM	7.08µM	0	?	14.1	0	0	POLI cherry-pick=42.3
O=C(NCC1CCCO1)c1cc(-c2ccncc2)nc2ccccc12 (stereo not drawn)	0	0	0	-	0	0	-	-	-
O=C(Cn1cnc2sc(-c3ccccc3)cc2c1=O)NCc1ccco1	10µM	31.6µM	56.2µM	7.94µM	-83.2	7.08µM	7.08	0	0
CCn1cc(C(=O)NCc2ccco2)c(=O)c2cc(F)c(N3CCN(C(=O)c4ccco4)CC3)cc21	?	?	?	14.1µM	?	?	?	0	0
COc1ccc(C(=O)Nc2nc3cc4c(cc3s2)OCCO4)c(OC)c1	0	0	0	0	0	0	-	-	-
CC(C)Cn1c(N)c(C(=O)COC(=O)c2cc(-c3ccco3)nc3ccccc23)c(=O)n(C)c1=O	25.1µM	?	?	14.1µM	-97.1	17.8µM	11.2	0	0	Pol eta inh-2=47.8
Cc1nc(C)c(C(=O)Nc2nc3c(C)cccc3s2)o1	?	39.8µM	?	17.8µM	-	25.1µM	31.6	0	0	POLI cherry-pick=?;Pol eta inh-2=47.8
COc1ccccc1/C=c1\sc2nc(-c3ccco3)nn2c1=O	17.8µM	31.6µM	39.8µM	10µM	-69.2	8.91µM	28.2	0	0	POLB inh gel=95.5;POLI cherry-pick=42.3;Pol eta inh-2=19

From PubChem BioAssay
